Measurements as given in PubChem BioAssay (NCATS).
Inconclusive results are not listed. Active and inactive are the calls of the source. Calls come from the whole dose curve; as a rule, active = well fitted curve in the direction sought with a large enough effect; inconclusive = small, poorly fitted or top-dose-only effect, or another doubt; inactive = no such curve, though single readings can be large; an effect the other way counts as inactive or inconclusive.

Experiments:
[1] = Quantitative High-Throughput drug screen in 47 multiple myeloma cell lines against the NCATS MIPE library collection: Delta47_JCRB cell viability assay (AID 1918925; note: nearly all actives have a fitted effect of over 45% in size; note: potency is the fitted concentration of half-maximal effect)
In short: (§1)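 Relative luminescence from CellTiter-Glo served as the viability signal, referenced to DMSO-treated (100%) and cell-free medium (0%) controls. Treatment lasted 48 hours at 37C with 500 cells per well.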

[2] = Quantitative High-Throughput drug screen in 47 multiple myeloma cell lines against the NCATS MIPE library collection: AMO1_DSMZ cell viability assay (AID 1918927; note: nearly all actives have a fitted effect of over 30% in size; note: potency is the fitted concentration of half-maximal effect)
In short: as §1

[3] = Quantitative High-Throughput drug screen in 47 multiple myeloma cell lines against the NCATS MIPE library collection: KMM1_JCRB cell viability assay (AID 1918960); note: nearly all actives have a fitted effect of over 30% in size; note: potency is the fitted concentration of half-maximal effect
In short: (§2)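 Myeloma cells, 500 per well, were exposed to MIPE 4.0 drugs by pin transfer for 48 h at 37 °C, 5% CO2. Viability was read as ATP luminescence with CellTiter-Glo, normalised to DMSO-only (100%) and medium-only (0%) wells.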

[4] = Quantitative High-Throughput drug screen in 47 multiple myeloma cell lines against the NCATS MIPE library collection: JIM3_ECACC cell viability assay (AID 1918963; note: nearly all actives have a fitted effect of over 35% in size; note: potency is the fitted concentration of half-maximal effect)
In short: (§3)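 Primary qHTS used for cherry-picking: cells at 500/well, library compounds for 48 h (37C, 5% CO2), luminescent ATP assay.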

[5] = Quantitative High-Throughput drug screen in 47 multiple myeloma cell lines against the NCATS MIPE library collection: JIM1_ECACC cell viability assay (AID 1918964; note: potency is the fitted concentration of half-maximal effect)
In short: as §1

[6] = Quantitative High-Throughput drug screen in 47 multiple myeloma cell lines against the NCATS MIPE library collection: INA6_PLB cell viability assay (AID 1918965; note: nearly all actives have a fitted effect of over 55% in size; note: potency is the fitted concentration of half-maximal effect)
In short: (§4)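 We plated 500 myeloma cells per well, pinned in MIPE 4.0 compounds, and incubated for 48 hours at 37C. ATP was then quantified with CellTiter-Glo, with DMSO and media-only wells defining 100% and 0%.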

[7] = Quantitative High-Throughput drug screen in 47 multiple myeloma cell lines against the NCATS MIPE library collection: JJN3_DSMZ cell viability assay (AID 1918966; note: nearly all actives have a fitted effect of over 50% in size; note: potency is the fitted concentration of half-maximal effect)
In short: as §1

[8] = Quantitative High-Throughput drug screen in 47 multiple myeloma cell lines against the NCATS MIPE library collection: Karpas25_ECACC cell viability assay (AID 1918968; note: nearly all actives have a fitted effect of over 35% in size; note: potency is the fitted concentration of half-maximal effect)
In short: as §1

[9] = Quantitative High-Throughput drug screen in 47 multiple myeloma cell lines against the NCATS MIPE library collection: KMS12BM_JCRB cell viability assay (AID 1918971); note: nearly all actives have a fitted effect of over 35% in size; note: potency is the fitted concentration of half-maximal effect
In short: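 Steps: seed 500 cells per well; pin-transfer MIPE 4.0 library; incubate 48 h at 37C, 5% CO2, humidified; add CellTiter-Glo, 5 min room temperature; read luminescence.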

[10] = Quantitative High-Throughput drug screen in 47 multiple myeloma cell lines against the NCATS MIPE library collection: KMS12PE_JCRB cell viability assay (AID 1918972); note: nearly all actives have a fitted effect of over 30% in size; note: potency is the fitted concentration of half-maximal effect
In short: as §4

[11] = Quantitative High-Throughput drug screen in 47 multiple myeloma cell lines against the NCATS MIPE library collection: ARD_JJKsccE7 cell viability assay (AID 1918929; note: potency is the fitted concentration of half-maximal effect)
In short: as §1

[12] = Quantitative High-Throughput drug screen in 47 multiple myeloma cell lines against the NCATS MIPE library collection: KHM11_PLB cell viability assay (AID 1918962); note: potency is the fitted concentration of half-maximal effect; nearly all actives have a fitted effect of over 35% in size
In short: as §3

[13] = Quantitative High-Throughput drug screen in 47 multiple myeloma cell lines against the NCATS MIPE library collection: ARP1_JJKsccF8 cell viability assay (AID 1918928; note: nearly all actives have a fitted effect of over 40% in size; note: potency is the fitted concentration of half-maximal effect)
In short: as §2

[14] = Quantitative High-Throughput drug screen in 47 multiple myeloma cell lines against the NCATS MIPE library collection: Karpas620_DSMZ cell viability assay (AID 1918959); note: nearly all actives have a fitted effect of over 30% in size; note: potency is the fitted concentration of half-maximal effect
In short: as §3

[15] = Quantitative High-Throughput drug screen in 47 multiple myeloma cell lines against the NCATS MIPE library collection: KMS27_JCRB cell viability assay (AID 1918970); settings: KMS27 myeloma cells, CellTiter-Glo ATP viability, 48 h; viability (% of DMSO): at 45.8 µM (top of the series); note: nearly all actives have a fitted effect of over 30% in size; note: potency is the fitted concentration of half-maximal effect
In short: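 Myeloma cells (500 per well) were exposed to MIPE 4.0 compounds for 48 h at 37 °C, 5% CO2; viability was read as ATP luminescence with CellTiter-Glo, normalized to DMSO-only (100%) and media-only (0%) wells.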

[16] = Quantitative High-Throughput drug screen in 47 multiple myeloma cell lines against the NCATS MIPE library collection: KMS20_JCRB cell viability assay (AID 1918973); note: nearly all actives have a fitted effect of over 45% in size; note: potency is the fitted concentration of half-maximal effect
In short: as §1

[17] = Quantitative High-Throughput drug screen in 47 multiple myeloma cell lines against the NCATS MIPE library collection: Karpas417_ECACC cell viability assay (AID 1918961); settings: Karpas417 myeloma viability, CellTiter-Glo ATP luminescence, 48 h; viability (% of DMSO): at 45.8 µM (top of the series); note: potency is the fitted concentration of half-maximal effect
In short: as §4

[18] = Quantitative High-Throughput drug screen in 47 multiple myeloma cell lines against the NCATS MIPE library collection: H1112_PLB cell viability assay (AID 1918967; note: nearly all actives have a fitted effect of over 30% in size)
In short: as §1

[19] = Quantitative High-Throughput drug screen in 47 multiple myeloma cell lines against the NCATS MIPE library collection: EJM_DSMZ cell viability assay (AID 1918926; note: nearly all actives have a fitted effect of over 30% in size; note: potency is the fitted concentration of half-maximal effect)
In short: as §1

Compound	Potency [1]	Potency [2]	Potency [3]	Potency [4]	Potency [5]	Potency [6]	Potency [7]	Potency [8]	Potency [9]	Potency [10]	Potency [11]	Potency [12]	Potency [13]	Potency [14]	Potency [15]	Potency [16]	Potency [17]	Potency [18]	Potency [19]
O=C(C=Cc1ccc(O)cc1)c1ccc(O)cc1O	13.2 µM (active)	10.5 µM (active)	16.6 µM (active)	20.9 µM (active)	4.69 µM (active)	3.32 µM (active)	14.8 µM (active)	23.5 µM (active)	20.9 µM (active)	14.8 µM (active)	–	–	–	–	–	–	–	–	–
COc1cc(Cl)cn2c(-c3cccc(NC4CNC4)n3)cnc12	20.9 µM (active)	5.26 µM (active)	16.6 µM (active)	–	4.18 µM (active)	16.6 µM (active)	–	–	–	–	16.6 µM (active)	18.7 µM (active)	–	–	–	–	–	–	–
CN1CCC[C@H]1CCO[C@](C)(c1ccccc1)c1ccc(Cl)cc1	13.2 µM (active)	–	inactive	–	–	–	–	13.2 µM (active)	–	–	inactive	–	inactive	–	–	–	–	–	–
CCCCCCCCCCCCCC(=O)N[C@H](CO)[C@H](O)c1ccc([N+](=O)[O-])cc1	18.7 µM (active)	10.5 µM (active)	20.9 µM (active)	26.4 µM (active)	14.8 µM (active)	23.5 µM (active)	18.7 µM (active)	18.7 µM (active)	–	8.33 µM (active)	20.9 µM (active)	–	–	16.6 µM (active)	14.8 µM (active)	23.5 µM (active)	–	–	–
CC(C)C[C@@H](C(=O)N[C@H](C(=O)OC1CCCC1)c1ccccc1)[C@H](O)C(=O)NO	20.9 µM (active)	inactive	4.18 µM (active)	5.26 µM (active)	–	–	–	20.9 µM (active)	18.7 µM (active)	2.09 µM (active)	–	–	–	5.26 µM (active)	2.64 µM (active)	–	1.32 µM (active)	–	–
C[C@@]1(C(=O)Nc2ccc(F)nc2)CCCN1c1nc(Nc2cc(C3CC3)[nH]n2)c2cccn2n1	0.0166 µM (active)	0.0935 µM (active)	–	0.0148 µM (active)	–	13.2 µM (active)	0.105 µM (active)	0.0332 µM (active)	0.935 µM (active)	0.166 µM (active)	0.001 µM (active)	–	–	–	0.0526 µM (active)	0.0743 µM (active)	–	–	–
CO[C@H]1/C=C\O[C@@]2(C)Oc3c(C)c(O)c4c(O)c(c5c(nc6cc(C)ccn65)c4c3C2=O)NC(=O)C(C)=CC=C[C@H](C)[C@H](O)[C@@H](C)[C@@H](O)[C@@H](C)[C@H](OC(C)=O)[C@H]1C	11.8 µM (active)	16.6 µM (active)	18.7 µM (active)	inactive	18.7 µM (active)	–	–	–	–	11.8 µM (active)	–	–	–	18.7 µM (active)	18.7 µM (active)	–	0.833 µM (active)	inactive	–
C#C[C@]1(O)CC[C@H]2[C@H]3CCc4cc(OC)ccc4[C@H]3CC[C@@]21C	–	26.4 µM (active)	–	inactive	–	16.6 µM (active)	–	–	18.7 µM (active)	–	23.5 µM (active)	18.7 µM (active)	inactive	–	–	–	–	–	13.2 µM (active)
CS(=O)(=O)c1ccc(C2=C(c3ccccc3)C(=O)OC2)cc1	–	inactive	inactive	inactive	–	inactive	–	inactive	inactive	–	inactive	–	inactive	inactive	inactive	–	inactive	inactive	inactive
CC(C)(CO)[C@@H](O)C(=O)NCCC(=O)O	–	inactive	inactive	inactive	–	–	inactive	inactive	inactive	inactive	inactive	–	1.66 µM (active)	inactive	inactive	–	–	inactive	inactive
CCCCn1c(=O)n(Cc2ccccc2F)c(=O)c2[nH]c(Cc3ccc(NC(C)=O)cc3)nc21	inactive	–	inactive	23.5 µM (active)	0.0042 µM (active)	–	–	–	–	inactive	–	–	–	inactive	inactive	–	–	inactive	–
CCNC(=O)c1noc(-c2cc(C(C)C)c(O)cc2O)c1-c1ccc(CN2CCOCC2)cc1	0.0662 µM (active)	–	–	0.0743 µM (active)	–	0.0833 µM (active)	–	0.0332 µM (active)	–	–	–	0.0833 µM (active)	–	–	inactive	0.0209 µM (active)	–	–	–
CNC(=O)c1cc(COc2nnc(Nc3ccc(Cl)cc3)c3ccoc23)ccn1	inactive	5.26 µM (active)	9.35 µM (active)	inactive	inactive	13.2 µM (active)	29.6 µM (active)	inactive	26.4 µM (active)	6.62 µM (active)	–	–	–	–	inactive	inactive	–	inactive	–
